Source: PubChem
SARS PLP yeast: qHTS of Yeast-based Assay for SARS-CoV PLP. 330,000 tested, 0.19% active. Potency, µM (top dose mostly 32.9 µM), usual class: activators. S. cerevisiae expressing SARS-CoV PLpro, growth rescue. AID 485353, 2010; calls by dose curve; note: nearly all actives have a fitted effect of over 55% in size
HCV inh: qHTS Assay for Inhibitors of Hepatitis C Virus (HCV). Potency, µM (top dose mostly 41.8 µM), actives largely listed as inhibitors. Huh7.5.1 HCVcc-Cre infection, luciferase reporter, 44 h. 340,000 tested, 3.4% active; active = well fitted inhibition curve with a large enough effect; inconclusive = small, poorly fitted or top-dose-only effect, or another doubt; inactive = no such curve, though single readings can be large or run the other way
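After 44 h co-culture of compound, cells and HCVcc-Cre (~0.5 moi), substrate is added for 15 min at room temperature and luciferase measured over 15 sec. Cells were seeded at 1,000/well and pre-cultured 4 h.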
HCMV inh: qHTS Assay for inhibitors of the human cytomegalovirus (HCMV); HFF cells, HCMV-luciferase reporter, 72 h; hits give low values; activity change, negative = inhibition, % at 57.5 µM; 410,000 tested, 4.5% active; in the data active = activity change below about -60%; inconclusive = no clear call, values can overlap the other calls; inactive = above about -39%
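After 16 h attachment at 37C, HFF cells received test compound and HCMV-luciferase (1 PFU/cell); reporter luminescence read 72 h later, data normalized against buffer-only and known inhibitor Salinomycin.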
Marburg entry inh: qHTS for inhibitors of binding or entry into cells for Marburg Virus; Marburg virus pseudotyped entry inhibition, cell reporter; Potency, µM (top dose mostly 37.8 µM), hits mostly inhibitors; 300,000 tested, 1.8% active; calls by dose curve; tested in HEK293 cells
Lassa entry inh: qHTS for Inhibitors of binding or entry into cells for Lassa Virus | Lassa virus pseudotype entry inhibition, cell reporter | Potency, µM (top dose mostly 37.9 µM), usual class: inhibitors | 300,000 tested, 1.2% active | AID 540256, 2011; calls by dose curve; tested in HEK293 cells; note: nearly all actives have a fitted effect of over 50% in size
FMDV antiviral: High Throughput Screening for Foot and Mouth Disease Virus Antivirals; FMDV antiviral cell-based qHTS; Potency, µM (top dose mostly 57.9 µM), actives largely listed as inhibitors; 410,000 tested, 1.2% active; calls by dose curve; tested in HEK293T cells; note: read-out not given here; nearly all actives have a fitted effect of over 45% in size
Of the large screens only hits and unclear results are named; the others gave an inactive call; ! = repeats disagree. Most compounds without a hit are left out; they make up all but 8% or so of the library.

CC(=O)Nc1ccc(NC(=O)c2nc(S(=O)(=O)Cc3ccc(F)cc3)ncc2Cl)cc1	HCMV inh -100, Marburg entry inh inconclusive, Lassa entry inh inconclusive, FMDV antiviral 32µM (no result: SARS PLP yeast, HCV inh)
CC(C)CCn1c(=O)c(C(=O)Nc2ccccc2S(N)(=O)=O)c(O)c2ccccc21	HCV inh inconclusive, HCMV inh -97, Marburg entry inh inconclusive, Lassa entry inh inconclusive
Cc1nc(C)c(-c2ccc(SCc3ccc([N+](=O)[O-])cc3)nn2)s1	HCV inh 32µM, HCMV inh inconclusive (no result: Marburg entry inh, Lassa entry inh)
Cc1cc(C)c2c(n1)sc1c(=O)n(-c3cc(Cl)ccc3C)nnc12	HCMV inh -60 (no result: SARS PLP yeast, HCV inh)
CCOCCCn1c(SCC(=O)Nc2cccc(OC)c2)nc2ccccc2c1=O	HCV inh inconclusive, HCMV inh -73.3! (no result: Marburg entry inh)
COc1ccc(-c2nc3ccc(NS(=O)(=O)c4ccc(Cl)cc4)cc3o2)cc1	none (no result: SARS PLP yeast, HCV inh)
Cc1ccc(-c2nc3nc(C)cc(Nc4ccccc4O)n3n2)cc1	HCMV inh inconclusive, Lassa entry inh inconclusive (no result: SARS PLP yeast, HCV inh, Marburg entry inh)
CC1=C(C(=O)OCc2ccc3c(c2)OCO3)C(c2ccc(O)c([N+](=O)[O-])c2)NC(=O)N1 (stereo unspecified)	HCMV inh inconclusive
COc1ccc(C(=O)NC(=S)Nc2cc3oc4ccccc4c3cc2OC)cc1	Marburg entry inh inconclusive
O=C(Nc1ccccc1)N1CC(=O)N2[C@@H](CO)[C@H](c3ccc(Br)cc3)[C@@H]2C1	none (no result: SARS PLP yeast, HCV inh, Marburg entry inh, Lassa entry inh, FMDV antiviral)
Cc1ccc(S(=O)(=O)NCC(=O)N/N=C/c2ccccc2O)cc1	Marburg entry inh inconclusive, Lassa entry inh 7.3µM
COc1ccc(C(=O)OCC(=O)Nc2ccc(Cl)c(C(F)(F)F)c2)c(OC)c1OC	HCV inh inconclusive, HCMV inh -62
COc1ccc(C(=O)Nc2cccc(S(=O)(=O)N3CCCC3)c2)cc1S(=O)(=O)N1CCOCC1	HCV inh inconclusive
CCOc1ccc(/C=C/C(O)=C2/C(=O)N(C)C3(C)CC2c2ccccc2O3)cc1OC (stereo unspecified)	HCV inh inconclusive, HCMV inh -98, Marburg entry inh inconclusive, Lassa entry inh 3.5µM, FMDV antiviral inconclusive
Cc1ncsc1C(=O)N1N=C2/C(=C/c3ccccc3)CCCC2C1c1ccccc1 (stereo unspecified)	HCV inh inconclusive, Marburg entry inh 11µM, Lassa entry inh inconclusive, FMDV antiviral inconclusive
O=C(NC1CCN(C(=O)N2c3ccccc3Sc3ccccc32)CC1)c1ccccc1Cl	Marburg entry inh 16.4µM (no result: FMDV antiviral)
COC(=O)c1ccc(CN2C[C@H](Sc3ccccn3)C[C@H]2C(=O)N(C)C)cc1	none (no result: SARS PLP yeast, HCV inh, HCMV inh, Marburg entry inh, Lassa entry inh)
COc1ccc(-n2ncc3c(NCCCOC(C)C)ncnc32)cc1	none (no result: SARS PLP yeast, HCV inh, Marburg entry inh)
O=C(NCCc1ccccc1)c1cccc(NC(=O)C2CC2)c1	HCV inh 0.56µM, Lassa entry inh inconclusive (no result: SARS PLP yeast, Marburg entry inh)
CCN(CC)c1ccc2cc(C(C)=O)c(=O)oc2c1	Lassa entry inh inconclusive
COc1ccc(C2CC(c3ccccc3)=NN2c2ccc(N)cc2)cc1 (stereo unspecified)	Marburg entry inh inconclusive, Lassa entry inh inconclusive, FMDV antiviral 40µM
CSc1ccccc1C(=O)Nc1ccccc1C(=O)NC(C)C	none
CCOC(=O)C1CCCN(S(=O)(=O)c2ccccc2)C1 (stereo unspecified)	none
Cc1nn(C)c(C)c1/C=C(/C(=O)C(C)C)n1cncn1	none (no result: Marburg entry inh, Lassa entry inh)
COc1ccc(C2CC(c3ccccc3)=NN2S(=O)(=O)c2ccccc2)cc1 (stereo unspecified)	HCV inh 13µM (no result: Marburg entry inh, Lassa entry inh)
CNc1cc(C)c(C#N)c2nc3ccccc3n12	none
COc1cc(/C=N/Nc2nc3ccccc3o2)cc(OC)c1O	HCV inh inconclusive
Cc1cc(C)n2nc(C(=O)OCC(=O)c3c[nH]c4ccccc34)nc2n1	none (no result: Marburg entry inh, Lassa entry inh)
CC(=O)c1c(N2CCN(C)CC2)nc(=S)n(-c2cc(C)ccc2C)c1C	none
COc1nc(Nc2ccc(O)cc2)nc(OC(C(F)(F)F)C(F)(F)F)n1	HCV inh inconclusive, HCMV inh inconclusive, Lassa entry inh inconclusive, FMDV antiviral inconclusive
COc1cc(C2c3cc4c(cc3OC(NCc3ccccc3)C2C)OCO4)cc(OC)c1OC (stereo unspecified)	HCMV inh -80, Lassa entry inh inconclusive (no result: SARS PLP yeast)
O=C(CCN1C(=O)C2CC=CCC2C1=O)OCC(=O)c1ccc(F)cc1 (stereo unspecified)	HCMV inh -76 (no result: Marburg entry inh, Lassa entry inh)
C=CCN=C1S/C(=C/c2cccc([N+](=O)[O-])c2)C(=O)N1CC=C	HCV inh inconclusive, HCMV inh -74, FMDV antiviral inconclusive (no result: Marburg entry inh, Lassa entry inh)
COc1ccc(OC)c(S(=O)(=O)N/N=C\c2c[nH]c3ccccc23)c1	HCV inh 11µM, Lassa entry inh inconclusive
Cc1ccc(OCCN2C(=O)C(=O)c3cc(C)ccc32)cc1	HCV inh inconclusive, HCMV inh -92 (no result: Marburg entry inh, Lassa entry inh)
CCn1c(=O)c2cc(C(=O)N(C)c3cc(C)ccc3OC)sc2c2ccccc21	HCV inh 13µM (no result: Marburg entry inh, Lassa entry inh)
O=C(NCCc1ccccc1)c1ccc(Cl)c(S(=O)(=O)N2CCOCC2)c1	HCV inh inconclusive, Lassa entry inh inconclusive
CSc1ccc(-c2nc3c(C)cccn3c2Nc2ccc3c(c2)OCCO3)cc1	none (no result: SARS PLP yeast, HCV inh)
CC(=O)Nc1ccc(NC(=O)CCn2cnnn2)cc1	none (no result: Lassa entry inh)
N/C(=N\OC(=O)c1cccc(Cn2cc(C(F)(F)F)ccc2=O)c1)c1ccccc1	HCV inh inconclusive, HCMV inh inconclusive (no result: Marburg entry inh, Lassa entry inh)
